About 83,000 compounds went through this panel and 20% of them were active in at least one assay; those are over-represented in the sample as a whole.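 Single-concentration screen, 48 h exposure, 96-well plates. Endpoint: percent growth. Below 10 = active.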 Calls of active or inactive are those of the source.
What was measured:
Test in all cases: NCI-60 one-dose screen, 48 h (100 = growth as untreated, 0 = no growth, -100 = all killed)
Details in all cases: 10 µM unless noted
HCT-15 colon = test system: HCT-15 colon
HT29 colon = test system: HT29 colon
SNB-75 CNS = test system: SNB-75 CNS
SNB-19 CNS = test system: SNB-19 CNS
U251 CNS = test system: U251 CNS
PC-3 prostate = test system: PC-3 prostate
SK-MEL-5 melanoma = test system: SK-MEL-5 melanoma
UACC-62 melanoma = test system: UACC-62 melanoma
LOX IMVI melanoma = test system: LOX IMVI melanoma
SK-MEL-28 melanoma = test system: SK-MEL-28 melanoma
SK-MEL-2 melanoma = test system: SK-MEL-2 melanoma
EKVX NSCLC = test system: EKVX NSCLC
SN12C renal = test system: SN12C renal
UO-31 renal = test system: UO-31 renal
TK-10 renal = test system: TK-10 renal
ACHN renal = test system: ACHN renal
CAKI-1 renal = test system: CAKI-1 renal
A498 renal = test system: A498 renal
CCRF-CEM leukemia = test system: CCRF-CEM leukemia
MOLT-4 leukemia = test system: MOLT-4 leukemia

Measured: growth

O=C(Nc1ccccc1CNc1nc(Nc2ccc(OCCN3CCCC3)cc2)ncc1Cl)NC1CCCCC1
active: HT29 colon 9.11%
inactive: HCT-15 colon 60.7% | SNB-75 CNS 96.5% | SNB-19 CNS 91.6% | U251 CNS 70.4% | PC-3 prostate 84% | SK-MEL-5 melanoma 64.6% | UACC-62 melanoma 97.3% | LOX IMVI melanoma 84.7% | SK-MEL-28 melanoma 79.8% | SK-MEL-2 melanoma 115% | EKVX NSCLC 95% | SN12C renal 88.1% | UO-31 renal 56.3% | TK-10 renal 116% | ACHN renal 78.2% | CAKI-1 renal 94.3% | A498 renal 75.3% | CCRF-CEM leukemia 12% | MOLT-4 leukemia 72.3%

c1ccc(-c2cn3nc(-c4c[nH]c5ccccc45)sc3n2)cc1
inactive: HCT-15 colon 56.2% | HT29 colon 86% | SNB-75 CNS 54.1% | SNB-19 CNS 87.6% | U251 CNS 92.4% | PC-3 prostate 76.8% | SK-MEL-5 melanoma 74.2% | UACC-62 melanoma 71% | LOX IMVI melanoma 86% | SK-MEL-28 melanoma 86.8% | SK-MEL-2 melanoma 94.4% | EKVX NSCLC 70.3% | SN12C renal 83% | UO-31 renal 46.4% | TK-10 renal 105% | ACHN renal 83.3% | CAKI-1 renal 66.1% | A498 renal 89.9% | CCRF-CEM leukemia 86.4% | MOLT-4 leukemia 83.9%

CCN1C(=O)N(CC)C2C1NN=c1s/c(=C3\C(=O)N(C)c4ccccc43)c(=O)n12 (stereo not given)
active: SNB-75 CNS -10.8% | A498 renal -26.9%
inactive: HCT-15 colon 22.2% | HT29 colon 11.5% | SNB-19 CNS 37.2% | U251 CNS 34.9% | PC-3 prostate 35% | SK-MEL-5 melanoma 32.8% | UACC-62 melanoma 29.1% | LOX IMVI melanoma 47.7% | SK-MEL-28 melanoma 52.6% | SK-MEL-2 melanoma 60.3% | EKVX NSCLC 57.8% | SN12C renal 36.9% | UO-31 renal 43.6% | TK-10 renal 69.8% | ACHN renal 40.9% | CAKI-1 renal 42.2% | CCRF-CEM leukemia 30.8% | MOLT-4 leukemia 45.1%

COc1ccc(Cn2cc3c(c2)-c2oncc2CC3)cc1
inactive: HCT-15 colon 54.8% | SNB-75 CNS 50.6% | SNB-19 CNS 71.8% | U251 CNS 42.8% | PC-3 prostate 82.3% | SK-MEL-5 melanoma 49.7% | UACC-62 melanoma 38.6% | LOX IMVI melanoma 59% | SK-MEL-28 melanoma 69.9% | SK-MEL-2 melanoma 68% | EKVX NSCLC 66.3% | SN12C renal 77.8% | UO-31 renal 68.2% | TK-10 renal 101% | ACHN renal 99.2% | CAKI-1 renal 64% | A498 renal 57.7% | CCRF-CEM leukemia 35.2% | MOLT-4 leukemia 58%
active: HT29 colon 9.48%

O=C(/C=C/c1cccc([N+](=O)[O-])c1)c1ccc(Nc2nc(Nc3ccc(F)cc3)nc(Nc3ccc(Cl)cc3)n2)cc1
inactive: HCT-15 colon 83.9% | HT29 colon 88% | SNB-75 CNS 106% | SNB-19 CNS 100% | U251 CNS 81.1% | PC-3 prostate 88.5% | SK-MEL-5 melanoma 87.6% | UACC-62 melanoma 93.9% | LOX IMVI melanoma 84.2% | SK-MEL-28 melanoma 97.1% | SK-MEL-2 melanoma 70% | EKVX NSCLC 79.5% | SN12C renal 88.3% | UO-31 renal 79.8% | TK-10 renal 141% | ACHN renal 92% | CAKI-1 renal 91.4% | A498 renal 110% | CCRF-CEM leukemia 43.6%
active: MOLT-4 leukemia 3.89%

CCNCCNc1c(C)c(-c2ccc(C(F)(F)F)cc2)c(C#N)c2nc3ccccc3n12
inactive: HCT-15 colon 78.6% | HT29 colon 77.3% | SNB-75 CNS 57.6% | SNB-19 CNS 78.6% | U251 CNS 78.8% | PC-3 prostate 76.1% | SK-MEL-5 melanoma 87.2% | UACC-62 melanoma 92.4% | LOX IMVI melanoma 82.5% | SK-MEL-28 melanoma 103% | SK-MEL-2 melanoma 102% | EKVX NSCLC 92.4% | SN12C renal 67.2% | UO-31 renal 79.1% | TK-10 renal 109% | ACHN renal 82.5% | CAKI-1 renal 92.3% | A498 renal 69.6% | CCRF-CEM leukemia 86.9% | MOLT-4 leukemia 90.9%

CC1=NN(c2cccc(Cl)c2)C(=O)/C1=C\C=C\c1ccccc1
active: HCT-15 colon 5% | HT29 colon -29.5% | U251 CNS -57.4% | SK-MEL-5 melanoma 5.05% | LOX IMVI melanoma -87.9% | SK-MEL-28 melanoma -69.7% | SN12C renal 0.408% | ACHN renal -51.3% | CCRF-CEM leukemia 2.35%
inactive: SNB-75 CNS 50.9% | SNB-19 CNS 37.5% | PC-3 prostate 45.5% | UACC-62 melanoma 28.2% | SK-MEL-2 melanoma 74.6% | EKVX NSCLC 87.1% | UO-31 renal 69.7% | TK-10 renal 44.8% | CAKI-1 renal 52.2% | A498 renal 110% | MOLT-4 leukemia 28.4%

CN(C)CC1C(=O)O[C@H]2[C@H]1CC/C(COC(=O)NCc1ccc(Cn3c(=O)sn(CCCI)c3=O)cc1)=C\CC[C@@]1(C)O[C@@H]21 (stereo not given in full)
active: HCT-15 colon 5.27% | HT29 colon -80.4% | LOX IMVI melanoma -75.8% | SK-MEL-28 melanoma -80.3% | UO-31 renal 1.41% | TK-10 renal -63.3% | ACHN renal -48.8% | CAKI-1 renal -63.8% | CCRF-CEM leukemia -10.1% | MOLT-4 leukemia -1.36%
inactive: SNB-75 CNS 71.8% | SNB-19 CNS 89.9% | U251 CNS 84.7% | PC-3 prostate 66.5% | SK-MEL-5 melanoma 64.2% | UACC-62 melanoma 15.9% | SK-MEL-2 melanoma 63.3% | EKVX NSCLC 89.7% | SN12C renal 18.9% | A498 renal 105%

Cc1c(CC(=O)Nc2ccccc2)nnn1-c1ccccc1
inactive: HCT-15 colon 101% | HT29 colon 111% | SNB-75 CNS 104% | SNB-19 CNS 102% | U251 CNS 102% | PC-3 prostate 104% | SK-MEL-5 melanoma 101% | UACC-62 melanoma 97.7% | LOX IMVI melanoma 97.7% | SK-MEL-28 melanoma 112% | SK-MEL-2 melanoma 107% | EKVX NSCLC 104% | SN12C renal 108% | UO-31 renal 88.2% | TK-10 renal 101% | ACHN renal 109% | CAKI-1 renal 97.5% | A498 renal 108% | CCRF-CEM leukemia 105% | MOLT-4 leukemia 99.7%

CN(C)c1ccc(/C=N/NC(=O)CSc2nc3sc4c(c3c(=O)n2-c2ccccc2)CCCCC4)cc1
active: SNB-75 CNS -2.33% | U251 CNS 5.23% | PC-3 prostate -23.4% | UACC-62 melanoma 8.03% | CAKI-1 renal 8.87%
inactive: HCT-15 colon 43.8% | HT29 colon 45.8% | SNB-19 CNS 48.8% | SK-MEL-5 melanoma 46.2% | LOX IMVI melanoma 37.1% | SK-MEL-28 melanoma 47.4% | SK-MEL-2 melanoma 78.6% | EKVX NSCLC 47% | SN12C renal 55.5% | UO-31 renal 77.8% | TK-10 renal 64.9% | ACHN renal 24.6% | A498 renal 34.8% | CCRF-CEM leukemia 70.9% | MOLT-4 leukemia 71.8%

COc1cccc(-c2cc(-c3ccc(Nc4nc(Nc5ccc(Cl)cc5)nc(Nc5ccc(Cl)cc5)n4)cc3)nc(N)c2C#N)c1
active: U251 CNS 3.83% | PC-3 prostate -5.44% | LOX IMVI melanoma -33.6% | SK-MEL-28 melanoma -59.7% | UO-31 renal -66.8% | TK-10 renal -53.4% | CCRF-CEM leukemia 5.11% | MOLT-4 leukemia 7.5%
inactive: HCT-15 colon 22.8% | HT29 colon 16.8% | SNB-75 CNS 65.9% | SNB-19 CNS 106% | SK-MEL-5 melanoma 13% | UACC-62 melanoma 76.4% | SK-MEL-2 melanoma 37.7% | EKVX NSCLC 34.3% | SN12C renal 79% | ACHN renal 33.1% | CAKI-1 renal 37.3% | A498 renal 80.5%

COc1cccc(/C=C2\CCc3ccccc3C2=O)c1
inactive: HCT-15 colon 87.2% | HT29 colon 77.1% | SNB-75 CNS 97.4% | SNB-19 CNS 75.7% | U251 CNS 83.2% | PC-3 prostate 83.4% | SK-MEL-5 melanoma 76.8% | UACC-62 melanoma 80.1% | LOX IMVI melanoma 80.2% | SK-MEL-28 melanoma 118% | SK-MEL-2 melanoma 82.9% | EKVX NSCLC 87.9% | SN12C renal 84.6% | UO-31 renal 72.5% | TK-10 renal 94.4% | ACHN renal 95.7% | CAKI-1 renal 77.3% | A498 renal 95.2% | CCRF-CEM leukemia 37.7% | MOLT-4 leukemia 71.6%

O=c1c2cccc3c(N4CCOCC4)ccc(c32)c2nc3ccccc3n12
inactive: HCT-15 colon 81% | HT29 colon 93.7% | SNB-75 CNS 79.1% | SNB-19 CNS 95.8% | U251 CNS 90.7% | PC-3 prostate 99.9% | SK-MEL-5 melanoma 73.4% | UACC-62 melanoma 62.1% | LOX IMVI melanoma 84.8% | SK-MEL-28 melanoma 107% | SK-MEL-2 melanoma 108% | EKVX NSCLC 38.3% | SN12C renal 87.6% | UO-31 renal 65.9% | TK-10 renal 71.8% | ACHN renal 91.1% | CAKI-1 renal 69.6% | A498 renal 101% | CCRF-CEM leukemia 93.1% | MOLT-4 leukemia 90.8%

FC(F)(F)c1cc(N2CCCCC2)nc(NCCCNc2ccnc3cc(Cl)ccc23)n1
inactive: HCT-15 colon 53.2% | HT29 colon 26.8% | SNB-75 CNS 71.9% | SNB-19 CNS 82.2% | U251 CNS 67.4% | PC-3 prostate 45.4% | SK-MEL-5 melanoma 27.1% | UACC-62 melanoma 61.9% | LOX IMVI melanoma 65.8% | SK-MEL-28 melanoma 76.7% | SK-MEL-2 melanoma 64.9% | EKVX NSCLC 48.3% | SN12C renal 69.1% | UO-31 renal 46.8% | TK-10 renal 63.6% | ACHN renal 65.8% | CAKI-1 renal 60.7% | A498 renal 47.8% | CCRF-CEM leukemia 54% | MOLT-4 leukemia 40%

Cc1nc2cccc(NCc3ccc(C(=O)NO)cc3)c2c(=O)n1-c1ccccc1
inactive: HCT-15 colon 31.3% | HT29 colon 26.4% | SNB-75 CNS 42.6% | SNB-19 CNS 40.8% | PC-3 prostate 27% | LOX IMVI melanoma 26.6% | SK-MEL-28 melanoma 35.7% | SK-MEL-2 melanoma 61.7% | EKVX NSCLC 61.8% | SN12C renal 63.2% | UO-31 renal 17% | TK-10 renal 15.9% | ACHN renal 30.5% | CAKI-1 renal 28% | A498 renal 41.3% | CCRF-CEM leukemia 13.4% | MOLT-4 leukemia 11.5%
active: U251 CNS -16.7% | SK-MEL-5 melanoma 8.27% | UACC-62 melanoma -17.7%

From PubChem BioAssay (NCI)
